Experimental findings from ChEMBL document CHEMBL1961873, “Compounds: GSK PKIS; Assays: Nanosyn kinase panel” (2012) are described below.

In test [1] the target is High affinity nerve growth factor receptor (Homo sapiens) (UniProt P04629). Particulars: at 1 µM.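 Note: each value is the mean percent inhibition of TRKA.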
The target of test [2] is BDNF/NT-3 growth factors receptor (Homo sapiens) (UniProt Q16620). Particulars: at 0.1 µM.
For test [3] the target is unchanged. As to conditions: at 1 µM.
For test [4], the target named is NT-3 growth factor receptor (Homo sapiens) (UniProt Q16288). As to conditions: at 0.1 µM.
NT-3 growth factor receptor (Homo sapiens), sequence (Q16288 32-839 limits assumed): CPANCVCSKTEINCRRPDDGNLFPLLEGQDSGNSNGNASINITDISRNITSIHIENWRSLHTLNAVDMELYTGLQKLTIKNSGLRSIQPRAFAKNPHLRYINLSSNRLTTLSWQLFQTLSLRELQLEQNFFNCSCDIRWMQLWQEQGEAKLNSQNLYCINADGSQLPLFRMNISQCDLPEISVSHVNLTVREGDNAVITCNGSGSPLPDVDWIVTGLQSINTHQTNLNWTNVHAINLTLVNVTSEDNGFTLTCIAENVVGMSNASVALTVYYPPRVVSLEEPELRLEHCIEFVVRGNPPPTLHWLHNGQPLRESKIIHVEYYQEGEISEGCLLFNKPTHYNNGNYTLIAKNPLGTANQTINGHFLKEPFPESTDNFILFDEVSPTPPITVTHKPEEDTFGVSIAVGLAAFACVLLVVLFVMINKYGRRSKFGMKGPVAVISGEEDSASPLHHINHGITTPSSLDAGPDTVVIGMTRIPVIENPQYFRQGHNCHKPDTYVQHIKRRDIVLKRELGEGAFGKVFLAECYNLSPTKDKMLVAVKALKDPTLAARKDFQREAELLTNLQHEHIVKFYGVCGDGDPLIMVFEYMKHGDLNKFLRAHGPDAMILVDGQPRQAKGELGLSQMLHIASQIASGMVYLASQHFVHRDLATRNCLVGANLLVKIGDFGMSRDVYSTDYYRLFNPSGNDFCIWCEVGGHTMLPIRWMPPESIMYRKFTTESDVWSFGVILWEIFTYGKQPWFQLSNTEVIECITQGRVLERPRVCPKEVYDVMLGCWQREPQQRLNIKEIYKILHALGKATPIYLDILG
Test [5] has the same target. Particulars: at 1 µM.
The target of test [6] is T1, Tyrosine-protein kinase TXK (Homo sapiens) (UniProt P42681).
T1 sequence (whole entry): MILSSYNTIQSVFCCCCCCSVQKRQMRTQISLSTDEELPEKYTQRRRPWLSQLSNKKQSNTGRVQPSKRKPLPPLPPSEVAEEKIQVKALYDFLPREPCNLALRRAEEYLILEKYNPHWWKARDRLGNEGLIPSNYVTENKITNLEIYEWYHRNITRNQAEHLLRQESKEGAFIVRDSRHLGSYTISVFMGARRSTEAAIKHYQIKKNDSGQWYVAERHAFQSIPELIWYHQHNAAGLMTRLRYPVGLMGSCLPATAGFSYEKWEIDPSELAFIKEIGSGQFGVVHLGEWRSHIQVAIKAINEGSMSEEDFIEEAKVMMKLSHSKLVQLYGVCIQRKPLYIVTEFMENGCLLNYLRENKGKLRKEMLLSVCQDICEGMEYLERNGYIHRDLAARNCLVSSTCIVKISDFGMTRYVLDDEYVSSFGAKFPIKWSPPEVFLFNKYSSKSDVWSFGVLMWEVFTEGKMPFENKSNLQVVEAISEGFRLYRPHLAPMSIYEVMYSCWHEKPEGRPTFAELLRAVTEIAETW
Particulars: at 0.1 µM.

For test [7], the target named is T1, Tyrosine-protein kinase TXK (Homo sapiens). As to conditions: at 1 µM.
Test [8] concerns the target Non-receptor tyrosine-protein kinase TYK2 (Homo sapiens) (UniProt P29597). Particulars: at 0.1 µM.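 Note: each value is a mean of the inhibition readings.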
In test [9] the target is T2, Dual specificity protein kinase TTK (Homo sapiens) (UniProt P33981).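 Note: reported figures are mean TTK inhibition at 1 µM.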
T2 sequence (whole entry): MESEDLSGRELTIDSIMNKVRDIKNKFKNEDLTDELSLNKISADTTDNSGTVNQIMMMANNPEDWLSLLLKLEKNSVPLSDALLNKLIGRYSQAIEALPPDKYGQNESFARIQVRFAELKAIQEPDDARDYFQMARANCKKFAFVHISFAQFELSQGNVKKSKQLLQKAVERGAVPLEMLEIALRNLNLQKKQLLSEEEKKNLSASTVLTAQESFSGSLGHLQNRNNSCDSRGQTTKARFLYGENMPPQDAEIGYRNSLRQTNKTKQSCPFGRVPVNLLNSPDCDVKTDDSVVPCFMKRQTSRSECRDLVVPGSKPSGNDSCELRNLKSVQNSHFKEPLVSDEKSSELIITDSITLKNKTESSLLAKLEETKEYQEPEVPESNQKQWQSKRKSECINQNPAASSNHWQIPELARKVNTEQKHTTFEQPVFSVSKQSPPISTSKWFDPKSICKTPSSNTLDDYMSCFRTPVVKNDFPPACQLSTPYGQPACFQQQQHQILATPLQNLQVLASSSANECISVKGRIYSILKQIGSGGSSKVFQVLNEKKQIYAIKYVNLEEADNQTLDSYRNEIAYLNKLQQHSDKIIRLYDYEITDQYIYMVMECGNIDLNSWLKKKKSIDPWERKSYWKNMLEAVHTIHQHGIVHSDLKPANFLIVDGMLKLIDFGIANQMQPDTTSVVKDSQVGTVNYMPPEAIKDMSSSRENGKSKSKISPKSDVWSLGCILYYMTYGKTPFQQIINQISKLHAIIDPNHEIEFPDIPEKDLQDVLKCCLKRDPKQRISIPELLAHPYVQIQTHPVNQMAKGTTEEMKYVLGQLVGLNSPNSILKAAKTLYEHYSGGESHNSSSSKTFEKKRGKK
Particulars: at 1 µM.

Test [10] addresses T3, Aurora kinase A (Homo sapiens) (UniProt O14965).
T3 sequence (whole entry): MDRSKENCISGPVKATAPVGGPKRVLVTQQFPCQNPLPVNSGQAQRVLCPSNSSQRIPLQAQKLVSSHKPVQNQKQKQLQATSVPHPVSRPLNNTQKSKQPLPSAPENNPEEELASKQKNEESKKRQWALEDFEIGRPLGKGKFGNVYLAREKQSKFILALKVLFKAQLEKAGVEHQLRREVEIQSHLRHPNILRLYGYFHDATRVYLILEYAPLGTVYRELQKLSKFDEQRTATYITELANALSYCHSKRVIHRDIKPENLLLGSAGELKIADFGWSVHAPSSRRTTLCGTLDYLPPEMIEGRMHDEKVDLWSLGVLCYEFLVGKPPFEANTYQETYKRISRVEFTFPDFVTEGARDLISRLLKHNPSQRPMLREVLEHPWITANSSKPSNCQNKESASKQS
As to conditions: at 0.1 µM.

Test [11] addresses T3, Aurora kinase A (Homo sapiens). Particulars: at 1 µM.
The target in test [12] is Aurora kinase B (Homo sapiens) (UniProt Q96GD4). As to conditions: at 0.1 µM.
Aurora kinase B (Homo sapiens), sequence (Q96GD4 whole entry): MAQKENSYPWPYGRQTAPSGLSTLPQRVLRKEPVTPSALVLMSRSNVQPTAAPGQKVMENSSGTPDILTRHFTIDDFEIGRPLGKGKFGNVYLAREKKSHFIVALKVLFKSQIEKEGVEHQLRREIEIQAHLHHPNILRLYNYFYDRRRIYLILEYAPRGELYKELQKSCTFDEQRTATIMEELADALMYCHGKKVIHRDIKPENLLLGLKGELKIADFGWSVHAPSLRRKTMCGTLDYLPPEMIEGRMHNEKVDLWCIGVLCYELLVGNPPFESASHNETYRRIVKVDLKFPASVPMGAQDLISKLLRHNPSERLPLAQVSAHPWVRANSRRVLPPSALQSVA
For test [13] the target is unchanged. Particulars: at 1 µM.
Test [14] deals with T4, Aurora kinase C (Homo sapiens) (UniProt Q9UQB9).
T4 sequence (whole entry): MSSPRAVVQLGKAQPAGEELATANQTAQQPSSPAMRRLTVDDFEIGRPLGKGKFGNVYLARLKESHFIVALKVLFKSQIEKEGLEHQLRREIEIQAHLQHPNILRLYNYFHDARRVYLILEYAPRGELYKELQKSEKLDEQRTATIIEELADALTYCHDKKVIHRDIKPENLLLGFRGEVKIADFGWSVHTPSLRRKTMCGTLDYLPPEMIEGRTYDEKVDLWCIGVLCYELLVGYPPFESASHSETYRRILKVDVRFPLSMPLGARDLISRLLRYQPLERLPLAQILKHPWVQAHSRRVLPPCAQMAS
Particulars: at 0.1 µM.

Test [15] concerns the target T4, Aurora kinase C (Homo sapiens). As to conditions: at 1 µM.
Test [16] has as its target Serine/threonine-protein kinase 10 (Homo sapiens) (UniProt O94804). Particulars: at 0.1 µM.
Test [17] has the same target. Particulars: at 1 µM.
Test [18] concerns the target T5, Mitogen-activated protein kinase kinase kinase kinase 2 (Homo sapiens) (UniProt Q12851).
T5 sequence (whole entry): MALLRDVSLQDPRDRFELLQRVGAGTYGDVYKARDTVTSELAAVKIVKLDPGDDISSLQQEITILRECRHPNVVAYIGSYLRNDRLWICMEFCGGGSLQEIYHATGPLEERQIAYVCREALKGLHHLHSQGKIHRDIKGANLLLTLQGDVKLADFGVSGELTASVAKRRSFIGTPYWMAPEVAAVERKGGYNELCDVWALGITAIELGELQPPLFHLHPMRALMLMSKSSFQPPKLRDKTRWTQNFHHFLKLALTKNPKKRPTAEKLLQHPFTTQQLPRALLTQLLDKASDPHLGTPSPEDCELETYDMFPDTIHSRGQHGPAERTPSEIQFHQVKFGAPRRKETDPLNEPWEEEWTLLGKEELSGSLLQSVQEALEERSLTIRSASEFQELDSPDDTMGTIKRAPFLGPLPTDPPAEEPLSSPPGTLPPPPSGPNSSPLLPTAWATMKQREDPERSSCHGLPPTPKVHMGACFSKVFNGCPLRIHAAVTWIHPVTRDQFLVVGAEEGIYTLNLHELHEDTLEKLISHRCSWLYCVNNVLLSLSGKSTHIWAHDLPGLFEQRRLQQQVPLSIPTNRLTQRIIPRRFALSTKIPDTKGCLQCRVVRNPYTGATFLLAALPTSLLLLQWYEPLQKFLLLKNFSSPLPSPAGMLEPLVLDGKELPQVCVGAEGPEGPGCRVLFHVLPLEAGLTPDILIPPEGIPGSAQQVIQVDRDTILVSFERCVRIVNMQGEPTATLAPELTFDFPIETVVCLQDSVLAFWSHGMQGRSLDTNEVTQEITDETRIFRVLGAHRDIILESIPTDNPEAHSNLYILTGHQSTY
Particulars: at 0.1 µM.

In test [19] the target is T5, Mitogen-activated protein kinase kinase kinase kinase 2 (Homo sapiens). As to conditions: at 1 µM.
Test [20] has as its target Mitogen-activated protein kinase kinase kinase kinase 4 (Homo sapiens) (UniProt O95819). As to conditions: at 0.1 µM.

BDNF/NT-3 growth factors receptor (Homo sapiens), sequence (Q16620 32-822 limits assumed): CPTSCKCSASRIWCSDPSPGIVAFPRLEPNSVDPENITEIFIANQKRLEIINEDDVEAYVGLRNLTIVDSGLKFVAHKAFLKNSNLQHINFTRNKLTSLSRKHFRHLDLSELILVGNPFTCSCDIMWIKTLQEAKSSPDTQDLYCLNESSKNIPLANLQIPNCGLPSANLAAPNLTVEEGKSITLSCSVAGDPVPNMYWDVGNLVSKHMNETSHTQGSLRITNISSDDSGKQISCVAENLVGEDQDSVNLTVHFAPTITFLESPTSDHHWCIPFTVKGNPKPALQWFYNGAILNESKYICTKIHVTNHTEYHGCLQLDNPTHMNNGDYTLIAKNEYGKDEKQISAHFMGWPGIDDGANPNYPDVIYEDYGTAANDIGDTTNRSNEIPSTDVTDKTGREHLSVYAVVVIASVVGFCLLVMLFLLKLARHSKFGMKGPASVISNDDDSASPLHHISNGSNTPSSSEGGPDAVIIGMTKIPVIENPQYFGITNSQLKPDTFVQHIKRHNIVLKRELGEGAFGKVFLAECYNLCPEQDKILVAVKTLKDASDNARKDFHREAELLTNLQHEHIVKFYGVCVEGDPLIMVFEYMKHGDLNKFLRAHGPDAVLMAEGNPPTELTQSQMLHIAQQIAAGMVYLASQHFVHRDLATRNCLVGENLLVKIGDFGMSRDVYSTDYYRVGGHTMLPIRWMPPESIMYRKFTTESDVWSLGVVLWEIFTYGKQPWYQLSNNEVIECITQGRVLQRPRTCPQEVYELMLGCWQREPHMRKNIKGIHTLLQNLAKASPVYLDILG
High affinity nerve growth factor receptor (Homo sapiens), sequence (P04629 33-796 limits assumed): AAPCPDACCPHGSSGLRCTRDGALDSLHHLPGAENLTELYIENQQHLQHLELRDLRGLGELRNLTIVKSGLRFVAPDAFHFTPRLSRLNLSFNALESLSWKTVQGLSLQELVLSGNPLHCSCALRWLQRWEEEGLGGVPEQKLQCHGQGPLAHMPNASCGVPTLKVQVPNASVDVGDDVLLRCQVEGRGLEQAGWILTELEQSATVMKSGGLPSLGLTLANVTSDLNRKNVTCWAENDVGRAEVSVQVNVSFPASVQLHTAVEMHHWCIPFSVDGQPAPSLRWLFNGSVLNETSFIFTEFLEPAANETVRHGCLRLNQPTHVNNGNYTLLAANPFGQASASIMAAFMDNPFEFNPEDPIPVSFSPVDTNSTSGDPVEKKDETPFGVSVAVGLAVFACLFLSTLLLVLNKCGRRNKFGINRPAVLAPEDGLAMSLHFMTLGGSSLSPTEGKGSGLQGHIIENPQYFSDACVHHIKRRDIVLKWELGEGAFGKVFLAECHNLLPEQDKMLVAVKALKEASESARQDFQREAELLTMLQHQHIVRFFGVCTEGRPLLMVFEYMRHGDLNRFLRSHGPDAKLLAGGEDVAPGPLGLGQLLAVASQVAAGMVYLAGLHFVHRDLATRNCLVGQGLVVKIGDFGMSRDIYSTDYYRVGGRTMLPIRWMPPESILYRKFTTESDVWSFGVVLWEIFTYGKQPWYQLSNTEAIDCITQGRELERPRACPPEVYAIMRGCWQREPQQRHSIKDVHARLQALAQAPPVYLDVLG
Non-receptor tyrosine-protein kinase TYK2 (Homo sapiens), sequence (P29597 whole entry): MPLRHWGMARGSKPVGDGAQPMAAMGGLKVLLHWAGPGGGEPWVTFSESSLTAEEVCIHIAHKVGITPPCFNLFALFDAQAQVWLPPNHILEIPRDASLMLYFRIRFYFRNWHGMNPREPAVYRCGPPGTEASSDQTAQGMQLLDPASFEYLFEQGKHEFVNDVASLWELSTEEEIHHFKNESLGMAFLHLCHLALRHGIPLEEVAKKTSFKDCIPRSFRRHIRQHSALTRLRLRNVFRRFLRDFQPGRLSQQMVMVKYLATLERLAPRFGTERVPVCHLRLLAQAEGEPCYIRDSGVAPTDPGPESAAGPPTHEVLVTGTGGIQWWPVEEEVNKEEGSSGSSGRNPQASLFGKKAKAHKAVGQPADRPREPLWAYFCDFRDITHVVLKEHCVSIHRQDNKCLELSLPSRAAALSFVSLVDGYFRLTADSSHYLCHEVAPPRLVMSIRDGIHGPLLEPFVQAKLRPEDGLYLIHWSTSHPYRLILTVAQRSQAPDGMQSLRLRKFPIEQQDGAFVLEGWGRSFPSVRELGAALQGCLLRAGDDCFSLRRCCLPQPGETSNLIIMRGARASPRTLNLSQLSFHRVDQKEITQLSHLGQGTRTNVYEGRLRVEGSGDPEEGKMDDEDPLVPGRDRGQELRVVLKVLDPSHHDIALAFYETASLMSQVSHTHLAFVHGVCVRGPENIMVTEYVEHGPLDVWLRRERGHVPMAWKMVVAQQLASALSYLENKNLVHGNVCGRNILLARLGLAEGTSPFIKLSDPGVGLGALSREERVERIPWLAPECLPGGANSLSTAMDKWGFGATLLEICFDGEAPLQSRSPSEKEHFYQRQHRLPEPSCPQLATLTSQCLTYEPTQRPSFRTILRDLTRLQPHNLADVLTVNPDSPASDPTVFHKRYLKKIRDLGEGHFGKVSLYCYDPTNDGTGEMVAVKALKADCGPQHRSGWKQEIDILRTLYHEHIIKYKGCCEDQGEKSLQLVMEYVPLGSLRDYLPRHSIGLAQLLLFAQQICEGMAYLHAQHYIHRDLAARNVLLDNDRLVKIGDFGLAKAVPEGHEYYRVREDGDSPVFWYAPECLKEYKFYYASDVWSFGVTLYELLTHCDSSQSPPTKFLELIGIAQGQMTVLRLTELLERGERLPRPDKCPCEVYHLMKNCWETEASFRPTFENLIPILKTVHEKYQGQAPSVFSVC
Serine/threonine-protein kinase 10 (Homo sapiens), sequence (O94804 whole entry, looked up): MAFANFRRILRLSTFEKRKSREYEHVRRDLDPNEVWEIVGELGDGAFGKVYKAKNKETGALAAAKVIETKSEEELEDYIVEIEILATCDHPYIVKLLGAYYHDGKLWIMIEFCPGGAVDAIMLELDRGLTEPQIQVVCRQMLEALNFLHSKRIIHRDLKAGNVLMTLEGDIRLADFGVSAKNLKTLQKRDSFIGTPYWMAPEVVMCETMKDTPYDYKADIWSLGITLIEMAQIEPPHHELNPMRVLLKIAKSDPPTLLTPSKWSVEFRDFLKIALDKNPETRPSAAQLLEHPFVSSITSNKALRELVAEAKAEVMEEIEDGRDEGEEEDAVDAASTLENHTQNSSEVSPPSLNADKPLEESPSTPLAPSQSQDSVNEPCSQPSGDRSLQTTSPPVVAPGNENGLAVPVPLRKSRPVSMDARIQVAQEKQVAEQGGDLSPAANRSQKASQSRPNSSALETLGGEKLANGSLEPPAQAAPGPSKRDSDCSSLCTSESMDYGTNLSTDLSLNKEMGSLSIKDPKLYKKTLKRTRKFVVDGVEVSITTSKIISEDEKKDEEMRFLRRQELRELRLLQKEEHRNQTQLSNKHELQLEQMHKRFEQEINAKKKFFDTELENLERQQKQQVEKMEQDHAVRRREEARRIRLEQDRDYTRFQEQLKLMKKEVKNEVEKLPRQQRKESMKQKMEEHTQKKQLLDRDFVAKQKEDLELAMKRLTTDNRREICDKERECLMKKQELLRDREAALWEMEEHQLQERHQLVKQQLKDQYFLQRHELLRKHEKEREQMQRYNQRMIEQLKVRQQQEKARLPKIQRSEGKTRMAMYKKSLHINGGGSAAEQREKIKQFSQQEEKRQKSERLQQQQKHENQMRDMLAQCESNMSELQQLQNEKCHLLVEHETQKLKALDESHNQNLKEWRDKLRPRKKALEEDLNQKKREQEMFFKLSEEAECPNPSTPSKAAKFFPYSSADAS

For the molecule `COc1ccc(-c2cc3c(N)ncnc3o2)cc1`, the inhibition in test [1] is 2.94%; in test [2], -0.36%; in test [3], 1.81%; in test [4], 0.53%; in test [5], 0.25%; in [6] it was 0.91%. Besides, the inhibition was 2.2% in [7]; -0.95% in test [8]; 0.09% in test [9]; 0.51% in [10]; 1.33% in test [11]; -0.85% in test [12]. Further, the inhibition in test [13] was 11.7%; in [14], 1.13%; in test [15], 16.7%; in test [16], -1.35%; in test [17] it was 0.33%; in test [18], 2.31%. The inhibition in test [19] worked out at 4.72%; in [20] it was 2%.
For the molecule `c1cc(-c2cnn3nc(N4CCOCC4)ccc23)nc(NC2CC2)n1`, the inhibition in [1] amounted to 0.98%; in test [2], 1.83%; in test [3], 1.21%; in [4] it was 1.5%; in test [5], 2.55%; in test [6], 3.34%. Also, the inhibition is 6.11% in test [7]; -8.45% in [8]; 60.1% in [9]; 1.84% in [10]; 22% in test [11]; 7.41% in test [12]. Also, the inhibition in test [13] was 46.8%; in test [14] it was 7.39%; in [15] it was 75.5%; in test [16] it was 5.74%; in test [17], 12.1%; in test [18], -0.22%. Besides, the inhibition in [19] is 5.78%; in [20] it was 6.38%.
Regarding `c1ccc(-c2nc3n(c2-c2ccc4c(c2)OCO4)CCC3)nc1`, the inhibition in [1] is 2.69%; in [2], -0.27%; in test [3], 2.27%; in test [4], -0.01%; in test [5] it was 3.2%; in [6] it was 1.77%. Moreover, the inhibition in test [7] was 1.77%; in [8], -1.06%; in test [9], 0.07%; in test [10], 0.45%; in [11] it was 2.32%; in test [12], 1.52%. Further, the inhibition is 2.28% in [13]; 0.37% in test [14]; -3.23% in test [15]; -0.05% in test [16]; 3.42% in test [17]; 2.19% in test [18]. Further, the inhibition in test [19] came out at 2.78%; in test [20] it was 2.84%.
Turning to `CNC(=O)c1cccc(C#Cc2cncnc2Nc2ccc(OCc3cccc(F)c3)c(Cl)c2)c1`, the inhibition amounted to 0.53% in [1]; 2.25% in test [2]; 1.08% in test [3]; 0.94% in test [4]; 2.86% in test [5]; 1.86% in test [6]. Further, the inhibition in test [7] was 3.33%; in [8] it was -0.77%; in [9] it was 9.1%; in [10], 2.9%; in test [11], 11.8%; in test [12] it was -0.67%. The inhibition in test [13] is 4.77%; in [14] it was 1.94%; in [15] it was -5.97%; in [16], 0%; in [17], 4.51%; in [18] it was -1.31%. Also, the inhibition was 0.34% in test [19] and -0.86% in [20].
Turning to `CC(=O)Nc1cccc(C#Cc2cncnc2Nc2ccc(OCc3cccc(F)c3)c(Cl)c2)c1`, the inhibition in test [1] is -0.49%; in test [2], 0.63%; in test [3], 0.88%; in test [4] it was -1.1%; in test [5], 1.69%; in [6], 5.05%. Also, the inhibition is 8.59% in [7]; 1.05% in [8]; 7.9% in test [9]; 2.48% in test [10]; 8.44% in test [11]; 1.68% in test [12]. The inhibition in test [13] is 5.28%; in [14], 2.09%; in test [15] it was 15.3%; in [16], 2.85%; in test [17] it was 4.01%; in [18] it was 0.88%. Moreover, the inhibition in [19] turned out to be 1.54%; in [20] it was 2.7%.
With `CC(C)(CO)CNC(=O)c1ccc2c(c1)/C(=N/Nc1ccc(S(N)(=O)=O)cc1)C(=O)N2`, the inhibition in [1] is 15.6%; in test [2], 3.35%; in test [3] it was 31.2%; in test [4], 6.89%; in test [5], 41.5%; in test [6], -0.15%. In addition, the inhibition was 3.21% in test [7]; -1.38% in test [8]; 79.2% in [9]; 11.9% in [10]; 56.2% in [11]; 0.26% in [12]. In addition, the inhibition in test [13] was 21%; in [14], 3.09%; in [15], 43%; in test [16], -1.79%; in test [17] it was 4.55%; in test [18] it was 0.92%. Also, the inhibition was determined as 3.15% in [19] and 0.68% in test [20].
In the case of `CN1CCC(n2cnc(-c3ccc(F)cc3)c2-c2ccnc(N)n2)CC1`, the inhibition in [1] amounted to 3.59%; in [2], 0.4%; in [3] it was 6.74%; in [4], 3.47%; in test [5], 8.74%; in test [6], 2.63%. In addition, the inhibition in test [7] was 6.31%; in [8], -2.21%; in test [9], -7.5%; in test [10], 4.64%; in test [11] it was 7.96%; in [12], 1.08%. In addition, the inhibition in test [13] is 7.37%; in test [14], 1.63%; in test [15], 1.25%; in test [16], 3.39%; in [17] it was 5.28%; in test [18], 0.79%. Besides, the inhibition in [19] was found to be 5.37%; in [20] it was 2.95%.

As a reminder, the inhibition is the relative decrease from the control value, in per cent.
